Source: PubChem BioAssay (EPA / NIEHS)
Records with an inconclusive call do not appear. Activity calls are given as the source filed them. Rule for the calls: active = hit-call score of the fitted dose curve at least 0.9, where 1 is the maximum; inconclusive = response in the unintended direction; inactive = score below 0.9.

What follows are compounds tested on Cytochrome P450 2B6 (Homo sapiens) (UniProt P20813) (assay: CLD_CYP2B6_6hr: CellzDirect (CLD) Gene Expression Assay for xenobiotic metabolism (CYP2B6) at 6 hours (AID 2283677);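 note: actives raise CYP2B6 transcript above DMSO baseline so AC50 marks an inducer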).
Description: CLD_6hr is a cell-based, multiplexed-readout assay that uses hepatocyte, a human liver primary cell, with measurements taken at 6 hours after chemical dosing in a 96-well plate.CLD_CYP2B6_6hr is one of 16 assay component(s) measured or calculated from the CLD_6hr assay. It is designed to make measurements of mRNA induction, a form of inducible reporter, as detected with chemiluminescence signals by Quantitative Nuclease Protection Assay (qNPA) technology.Data from the assay component CLD_CYP2B6_6hr was analyzed at the endpoint, CLD_CYP2B6_6hr, in the positive analysis fitting direction relative to DMSO as the negative control and baseline of activity. Using a type of inducible reporter, gain-of-signal activity can be used to understand changes in the reporter gene as they relate to the gene CYP2B6. Furthermore, this assay endpoint can be referred to as a primary readout. To generalize the intended target to other relatable targets, this assay endpoint is annotated to the cyp intended target family, where subfamily is xenobiotic metabolism.
Human hepatocyte cultures were treated daily for two consecutive days with fresh dosing solutions containing appropriate concentrations of the 320 ToxCast chemicals (chemical identities were blinded to CellzDirect and other ToxCast collaborators), vehicle control (0.2% DMSO), and positive control inducers as summarized in Table 1. Due to the large number of treatment groups and chemicals examined, the ToxCast chemicals were divided into two groups (spanning two independent cultures of hepatocytes from separate donor preparations (Hu778: ToxCast plates 1 and 2; Hu776: ToxCast plates 3 and 4). Each preparation of human hepatocyte cultures was treated with respective vehicle control, medium only control, set of six positive controls/reference chemicals for the five hepatic receptor pathways, and a subset of eight of the ToxCast chemicals (indoxacarb, pyrithiobac-sodium, norflurazon, cyhalofop-butyl, methomyl, thiram, acetochlor, and propiconazole). These replicate data, coupled with internal replicates designed within the blinded ToxCast chemical library, provided additional data to evaluate interindividual differences between hepatocyte preparations and their potential impact on chemical profiles.Cell morphology and integrity were evaluated using phase-contrast microscopy as an indicator of hepatocyte cell health (Tyson & Green, 1987). Cultures for each treatment group (i.e., media, vehicle [0.2% DMSO], positive control inducers [multiple concentrations], and the ToxCast chemicals [multiple concentrations]) were observed and cell morphology was assessed relative to vehicle control cultures at each harvest time point (0, 6, 24, or 48 h). […] Images were evaluated at the conclusion of the study to assess changes in cell integrity and account for the effects of chemical exposure on uncharacteristic changes in concentration-dependent gene expression profiles. The results from these determinations of apparent cytotoxicity were annotated (yes/no) alongside the corresponding qNPA data for reference.At the conclusion of each treatment period, hepatocyte cultures (96-well) were washed with 1 volume of HBSS, lysed by addition of 25 ul ArrayPlate lysis buffer (HTG, Tucson, AZ), and 70 ul/well of Denaturation Oil, denatured by incubation at 95C for 10 min, and frozen at approximately -70C until analysis by nuclease protection assay (qNPA) (Roberts et al., 2007). For qNPA analysis, cell lysates were thawed at 50C for approximately 30 min, qNPA probes were added, and samples were incubated at 95C for 10 min to begin the detection process by denaturing the target RNA, dissociating the duplexes and secondary structure hybridization. At the conclusion of the hybridization period, S1 nuclease reagent was added to each sample to digest all nonprotected nucleotides at 50C for 60-90 min. […]

SMILES | outcome | AC50
COC(=O)NS(=O)(=O)c1ccc(N)cc1 | inactive | 
COP(=S)(OC)SCn1nnc2ccccc2c1=O |  | 448 nM (active)
CCCN(CC)CC1COC2(CCC(C(C)(C)C)CC2)O1 (stereo not given) |  | 13400 nM (active)
COCC(C)N(C(=O)CCl)c1c(C)csc1C (stereo not given) |  | 6940 nM (active)
CSC(=O)c1c(C(F)F)nc(C(F)(F)F)c(C(=O)SC)c1CC(C)C |  | 2110 nM (active)
CCC(C)n1c(=O)[nH]c(C)c(Br)c1=O (stereo not given) |  | 3080 nM (active)
C=CCOC(=O)C(C)(C)OC(=O)c1cc(-n2c(=O)cc(C(F)(F)F)n(C)c2=O)ccc1Cl |  | 320 nM (active)
CC(C)N1C(=O)N(c2ccccc2)CSC1=NC(C)(C)C |  | 7110 nM (active)
N#Cc1c(Cl)cccc1Cl |  | 4850 nM (active)
CNC(=O)Oc1cccc2ccccc12 |  | 6150 nM (active)
CCCCC(C#N)(Cn1cncn1)c1ccc(Cl)cc1 (stereo not given) |  | 2770 nM (active)
COC(=O)c1c(C(F)F)nc(C(F)(F)F)c(C2=NCCS2)c1CC(C)C |  | 277 nM (active)
Nc1c(Cl)c(F)nc(OCC(=O)O)c1Cl | inactive | 
CC1(C)CON(Cc2ccccc2Cl)C1=O |  | 3310 nM (active)
COC(=O)N(C(=O)N1CO[C@@]2(C(=O)OC)Cc3cc(Cl)ccc3C2=N1)c1ccc(OC(F)(F)F)cc1 |  | 2090 nM (active)
CCOc1nc(F)cc2nc(S(=O)(=O)Nc3c(Cl)cccc3Cl)nn12 |  | 14400 nM (active)
CC1(C)C(C=C(Cl)Cl)C1C(=O)OC(C#N)c1cccc(Oc2ccccc2)c1 (stereo not given) |  | 1540 nM (active)
CC(C)(C)C(=O)C(Oc1ccc(Cl)cc1)n1cncn1 (stereo not given) |  | 3950 nM (active)
CC(C)Nc1nc(Cl)nc(NC(C)C)n1 |  | 2470 nM (active)
COP(=S)(OC)Oc1ccc([N+](=O)[O-])c(C)c1 |  | 1460 nM (active)

SMILES | outcome | AC50
C=C(C)CN(CC)c1c([N+](=O)[O-])cc(C(F)(F)F)cc1[N+](=O)[O-] | inactive | 
COc1cc(OC)nc(NC(=O)NS(=O)(=O)c2ncccc2OCC(F)(F)F)n1 | inactive | 
CCSC(=O)N1CCCCCC1 |  | 2280 nM (active)
CCOc1cc(C(C)(C)C)ccc1C1COC(c2c(F)cccc2F)=N1 (stereo not given) |  | 4690 nM (active)
CCCC(=NOCC)C1=C(O)CC(CC(C)SCC)CC1=O (stereo not given) | inactive | 
CCCCC(O)(Cn1cncn1)c1ccc(Cl)cc1Cl (stereo not given) |  | 2080 nM (active)
CC(C)C1(C)N=C(c2ncccc2C(=O)O)NC1=O (stereo not given) |  | 0.54 nM (active)
O=c1n(Cl)c(=O)n(Cl)c(=O)n1Cl | inactive | 
Clc1nc(Cl)nc(Nc2ccccc2Cl)n1 | inactive | 
CS(=O)(=O)c1cc(C(F)(F)F)ccc1C(=O)c1cnoc1C1CC1 | inactive | 
Cc1ccc(N=CN(C)C=Nc2ccc(C)cc2C)c(C)c1 | inactive | 
CNC(=O)N(C)c1nnc(C(C)(C)C)s1 | inactive | 
CCN(CC)C(=O)C(C)Oc1cccc2ccccc12 (stereo not given) |  | 317 nM (active)
CCNP(=S)(OC)O/C(C)=C/C(=O)OC(C)C (stereo not given) |  | 840 nM (active)
N#CN=C1SCCN1Cc1ccc(Cl)nc1 | inactive | 
CCOP(=S)(OCC)Oc1nc(Cl)n(C(C)C)n1 |  | 511 nM (active)
CC(C)Oc1cccc(NC(=O)c2ccccc2C(F)(F)F)c1 |  | 3680 nM (active)
CC(C)=CC1C(C(=O)OCc2coc(Cc3ccccc3)c2)C1(C)C (stereo not given) |  | 7480 nM (active)
COP(=O)(OC)O/C(C)=C/C(=O)N(C)C | inactive | 
Cc1c(COC(=O)[C@@H]2[C@H](/C=C(\Cl)C(F)(F)F)C2(C)C)cccc1-c1ccccc1 |  | 4270 nM (active)
